# According to article PMC11006913:
# Residue numbers refer to the chain shown, from its start.
# Experiments:
# Test in all cases: PBM; 200 nM protein, PBS
# Conditions in all cases: dsDNA, one strand shown
# [1] = molecular target: HOXB4 (Homo sapiens, UniProt P17483 148-234)
# [2] = molecular target: T1, SIX6 (Homo sapiens, UniProt O95475 114-200, L167I)
# T1 sequence: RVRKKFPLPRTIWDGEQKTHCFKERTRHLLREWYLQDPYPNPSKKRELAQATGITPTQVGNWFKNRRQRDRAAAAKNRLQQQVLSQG
# [3] = molecular target: T2, SIX6 (Homo sapiens, UniProt O95475 114-200, L143V)
# T2 sequence: T1 sequence with L30V, I54L
# [4] = molecular target: T3, SIX6 (Homo sapiens, UniProt O95475 114-200, H141N)
# T3 sequence: T1 sequence with H28N, I54L
# [5] = molecular target: T4, SIX6 (Homo sapiens, UniProt O95475 114-200, T165P)
# T4 sequence: T1 sequence with T52P, I54L
# [6] = molecular target: T5, SIX6 (Homo sapiens, UniProt O95475 114-200, L167M)
# T5 sequence: T1 sequence with I54M
# [7] = molecular target: T6, SIX6 (Homo sapiens, UniProt O95475 114-200, L143M)
# T6 sequence: T1 sequence with L30M, I54L
# [8] = molecular target: T7, SIX6 (Homo sapiens, UniProt O95475 114-200, L143I)
# T7 sequence: T1 sequence with L30I, I54L
# [9] = molecular target: T8, SIX6 (Homo sapiens, UniProt O95475 114-200, T165G)
# T8 sequence: T1 sequence with T52G, I54L
# [10] = molecular target: T9, SIX6 (Homo sapiens, UniProt O95475 114-200, T139Q)
# T9 sequence: T1 sequence with T26Q, I54L
# [11] = molecular target: HOXB4 (Homo sapiens, UniProt P17483 148-234, V174I)
# Sequence of HOXB4 (Homo sapiens, UniProt P17483 148-234, V174I) (P17483 148-234 V174I): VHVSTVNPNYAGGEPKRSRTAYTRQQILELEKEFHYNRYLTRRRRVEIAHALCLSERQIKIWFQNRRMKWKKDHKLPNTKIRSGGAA
# [12] = molecular target: HOXD13 (Homo sapiens, UniProt P35453 263-343, T313R)
# Sequence of HOXD13 (Homo sapiens, UniProt P35453 263-343, T313R) (P35453 263-343 T313R): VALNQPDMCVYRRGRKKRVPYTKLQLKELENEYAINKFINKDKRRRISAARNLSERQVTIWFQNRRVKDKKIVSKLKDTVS
# [13] = molecular target: T10, SIX6 (Homo sapiens, UniProt O95475 114-200, T165A)
# T10 sequence: T1 sequence with T52A, I54L
# [14] = molecular target: HOXD13 (Homo sapiens, UniProt P35453 263-343)
# Sequence of HOXD13 (Homo sapiens, UniProt P35453 263-343) (P35453 263-343): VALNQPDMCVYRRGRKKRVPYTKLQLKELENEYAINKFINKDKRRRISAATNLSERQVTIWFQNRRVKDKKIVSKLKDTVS
# [15] = molecular target: T11, SIX6 (Homo sapiens, UniProt O95475 114-200, L167V)
# T11 sequence: T1 sequence with I54V
# [16] = molecular target: T12, SIX6 (Homo sapiens, UniProt O95475 114-200)
# T12 sequence: T1 sequence with I54L
# [17] = molecular target: T13, SIX6 (Homo sapiens, UniProt O95475 114-200, T165I)
# T13 sequence: T1 sequence with T52I, I54L
# [18] = molecular target: HOXD13 (Homo sapiens, UniProt P35453 263-343, T313A)
# Sequence of HOXD13 (Homo sapiens, UniProt P35453 263-343, T313A) (P35453 263-343 T313A): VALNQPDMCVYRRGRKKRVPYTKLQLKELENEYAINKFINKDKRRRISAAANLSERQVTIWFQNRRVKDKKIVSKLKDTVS
# [19] = molecular target: HOXB9 (Homo sapiens, UniProt P17482 171-250, T197M)
# Sequence of HOXB9 (Homo sapiens, UniProt P17482 171-250, T197M) (P17482 171-250 T197M): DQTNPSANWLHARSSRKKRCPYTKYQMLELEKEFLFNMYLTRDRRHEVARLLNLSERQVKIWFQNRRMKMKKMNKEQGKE
# [20] = molecular target: HOXA4 (Homo sapiens, UniProt Q00056 201-287, W262R)
# Sequence of HOXA4 (Homo sapiens, UniProt Q00056 201-287, W262R) (Q00056 201-287 W262R): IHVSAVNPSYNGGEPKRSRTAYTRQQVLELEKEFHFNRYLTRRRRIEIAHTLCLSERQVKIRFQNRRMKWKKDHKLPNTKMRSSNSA
# [21] = molecular target: HOXC9 (Homo sapiens, UniProt P31274 178-260, K195R)
# Sequence of HOXC9 (Homo sapiens, UniProt P31274 178-260, K195R) (P31274 178-260 K195R): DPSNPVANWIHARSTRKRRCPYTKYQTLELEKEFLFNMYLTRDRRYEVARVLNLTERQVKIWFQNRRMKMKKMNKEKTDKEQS
# [22] = molecular target: HOXA7 (Homo sapiens, UniProt P31268 116-202)
# Sequence of HOXA7 (Homo sapiens, UniProt P31268 116-202) (P31268 116-202): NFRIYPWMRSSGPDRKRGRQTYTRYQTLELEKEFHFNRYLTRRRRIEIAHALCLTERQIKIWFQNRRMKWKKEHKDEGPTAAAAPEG
# [23] = molecular target: HOXC10 (Homo sapiens, UniProt Q9NYD6 254-340)
# Sequence of HOXC10 (Homo sapiens, UniProt Q9NYD6 254-340) (Q9NYD6 254-340): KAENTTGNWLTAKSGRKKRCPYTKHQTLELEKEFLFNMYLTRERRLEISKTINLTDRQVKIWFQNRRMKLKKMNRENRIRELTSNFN
# [24] = molecular target: HOXB6 (Homo sapiens, UniProt P17509 132-218, K202E)
# Sequence of HOXB6 (Homo sapiens, UniProt P17509 132-218, K202E) (P17509 132-218 K202E): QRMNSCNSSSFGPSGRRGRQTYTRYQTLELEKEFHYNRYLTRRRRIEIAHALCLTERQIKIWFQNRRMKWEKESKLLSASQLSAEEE
# [25] = molecular target: HOXA2 (Homo sapiens, UniProt O43364 129-215, R185T)
# Sequence of HOXA2 (Homo sapiens, UniProt O43364 129-215, R185T) (O43364 129-215 R185T): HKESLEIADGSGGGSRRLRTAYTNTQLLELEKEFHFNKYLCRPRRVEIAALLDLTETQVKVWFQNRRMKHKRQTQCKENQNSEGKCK
# [26] = molecular target: HOXA4 (Homo sapiens, UniProt Q00056 201-287, R217L)
# Sequence of HOXA4 (Homo sapiens, UniProt Q00056 201-287, R217L) (Q00056 201-287 R217L): as the sequence (Q00056 201-287 W262R) above, with R17L, R62W counted along it
# [27] = molecular target: HOXB9 (Homo sapiens, UniProt P17482 171-250)
# Sequence of HOXB9 (Homo sapiens, UniProt P17482 171-250) (P17482 171-250): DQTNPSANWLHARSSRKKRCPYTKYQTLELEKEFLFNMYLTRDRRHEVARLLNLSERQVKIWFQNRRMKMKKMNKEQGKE
# [28] = molecular target: HOXC9 (Homo sapiens, UniProt P31274 178-260)
# Sequence of HOXC9 (Homo sapiens, UniProt P31274 178-260) (P31274 178-260): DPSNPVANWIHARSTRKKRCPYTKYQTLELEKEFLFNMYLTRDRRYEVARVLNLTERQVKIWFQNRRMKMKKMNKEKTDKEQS
# [29] = molecular target: HOXC9 (Homo sapiens, UniProt P31274 178-260, R193K)
# Sequence of HOXC9 (Homo sapiens, UniProt P31274 178-260, R193K) (P31274 178-260 R193K): as the sequence (P31274 178-260) above, with R16K counted along it
# [30] = molecular target: HOXA2 (Homo sapiens, UniProt O43364 129-215, R185K)
# Sequence of HOXA2 (Homo sapiens, UniProt O43364 129-215, R185K) (O43364 129-215 R185K): as the sequence (O43364 129-215 R185T) above, with T57K counted along it
# [31] = molecular target: T14, PAX4 (Homo sapiens, UniProt O43316 9-242, F177V)
# T14 sequence: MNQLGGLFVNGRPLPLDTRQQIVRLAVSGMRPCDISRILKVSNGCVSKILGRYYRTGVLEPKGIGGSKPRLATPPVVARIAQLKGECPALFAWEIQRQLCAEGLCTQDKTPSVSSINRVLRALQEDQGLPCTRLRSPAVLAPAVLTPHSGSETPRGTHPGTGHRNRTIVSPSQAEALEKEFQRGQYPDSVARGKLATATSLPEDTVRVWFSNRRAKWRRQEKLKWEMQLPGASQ
# [32] = molecular target: HOXA4 (Homo sapiens, UniProt Q00056 201-287)
# Sequence of HOXA4 (Homo sapiens, UniProt Q00056 201-287) (Q00056 201-287): as the sequence (Q00056 201-287 W262R) above, with R62W counted along it
# [33] = molecular target: HOXC10 (Homo sapiens, UniProt Q9NYD6 254-340, K271E)
# Sequence of HOXC10 (Homo sapiens, UniProt Q9NYD6 254-340, K271E) (Q9NYD6 254-340 K271E): as the sequence (Q9NYD6 254-340) above, with K18E counted along it
# [34] = molecular target: HOXB9 (Homo sapiens, UniProt P17482 171-250, R186Q)
# Sequence of HOXB9 (Homo sapiens, UniProt P17482 171-250, R186Q) (P17482 171-250 R186Q): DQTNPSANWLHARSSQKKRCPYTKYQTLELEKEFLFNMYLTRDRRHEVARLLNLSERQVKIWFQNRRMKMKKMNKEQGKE
# [35] = molecular target: HOXC9 (Homo sapiens, UniProt P31274 178-260, R222W)
# Sequence of HOXC9 (Homo sapiens, UniProt P31274 178-260, R222W) (P31274 178-260 R222W): as the sequence (P31274 178-260) above, with R45W counted along it
# [36] = molecular target: HOXA2 (Homo sapiens, UniProt O43364 129-215, Y150S)
# Sequence of HOXA2 (Homo sapiens, UniProt O43364 129-215, Y150S) (O43364 129-215 Y150S): as the sequence (O43364 129-215 R185T) above, with Y22S, T57R counted along it
# [37] = molecular target: HOXA7 (Homo sapiens, UniProt P31268 116-202, W177C)
# Sequence of HOXA7 (Homo sapiens, UniProt P31268 116-202, W177C) (P31268 116-202 W177C): as the sequence (P31268 116-202) above, with W62C counted along it
# [38] = molecular target: HOXA4 (Homo sapiens, UniProt Q00056 201-287, W262F)
# Sequence of HOXA4 (Homo sapiens, UniProt Q00056 201-287, W262F) (Q00056 201-287 W262F): as the sequence (Q00056 201-287 W262R) above, with R62F counted along it
# [39] = molecular target: HOXA2 (Homo sapiens, UniProt O43364 129-215)
# Sequence of HOXA2 (Homo sapiens, UniProt O43364 129-215) (O43364 129-215): as the sequence (O43364 129-215 R185T) above, with T57R counted along it
# [40] = molecular target: HOXB6 (Homo sapiens, UniProt P17509 132-218)
# Sequence of HOXB6 (Homo sapiens, UniProt P17509 132-218) (P17509 132-218): as the sequence (P17509 132-218 K202E) above, with E71K counted along it
# [41] = molecular target: T15, VENTX (Homo sapiens, UniProt O95231 78-163, R121Q)
# T15 sequence: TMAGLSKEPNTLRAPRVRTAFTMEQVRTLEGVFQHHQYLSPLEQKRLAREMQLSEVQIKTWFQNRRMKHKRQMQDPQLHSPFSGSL
# [42] = molecular target: T16, VENTX (Homo sapiens, UniProt O95231 78-163)
# T16 sequence: T15 sequence with Q44R
# [43] = molecular target: T17, VENTX (Homo sapiens, UniProt O95231 78-163, Y115F)
# T17 sequence: T15 sequence with Y38F, Q44R
# [44] = molecular target: VAX1 (Homo sapiens, UniProt Q5SQQ9 86-172)
# Sequence of VAX1 (Homo sapiens, UniProt Q5SQQ9 86-172) (Q5SQQ9 86-172): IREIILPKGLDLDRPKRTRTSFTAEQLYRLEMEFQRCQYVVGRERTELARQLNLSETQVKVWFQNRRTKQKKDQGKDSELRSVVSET
# [45] = molecular target: VAX1 (Homo sapiens, UniProt Q5SQQ9 86-172, T142I)
# Sequence of VAX1 (Homo sapiens, UniProt Q5SQQ9 86-172, T142I) (Q5SQQ9 86-172 T142I): as the sequence (Q5SQQ9 86-172) above, with T57I counted along it
# [46] = molecular target: VAX1 (Homo sapiens, UniProt Q5SQQ9 86-172, K157R)
# Sequence of VAX1 (Homo sapiens, UniProt Q5SQQ9 86-172, K157R) (Q5SQQ9 86-172 K157R): as the sequence (Q5SQQ9 86-172) above, with K72R counted along it
# Sequence of HOXB4 (Homo sapiens, UniProt P17483 148-234) (P17483 148-234): as the sequence (P17483 148-234 V174I) above, with I27V counted along it
sequence,measurement,setting,value
GCCGCTCC,binding signal,[1],"7.92 upbm affinity estimate (log intensity, higher = more binding, comparable within an allelic series)"
same,binding signal,[2],"9.16 upbm affinity estimate (log intensity, higher = more binding, comparable within an allelic series)"
same,binding signal,[3],"8.94 upbm affinity estimate (log intensity, higher = more binding, comparable within an allelic series)"
same,binding signal,[4],"9.15 upbm affinity estimate (log intensity, higher = more binding, comparable within an allelic series)"
same,binding signal,[5],"8.87 upbm affinity estimate (log intensity, higher = more binding, comparable within an allelic series)"
same,binding signal,[6],"9.07 upbm affinity estimate (log intensity, higher = more binding, comparable within an allelic series)"
same,binding signal,[7],"9.12 upbm affinity estimate (log intensity, higher = more binding, comparable within an allelic series)"
same,binding signal,[8],"8.99 upbm affinity estimate (log intensity, higher = more binding, comparable within an allelic series)"
same,binding signal,[9],"9.14 upbm affinity estimate (log intensity, higher = more binding, comparable within an allelic series)"
same,binding signal,[10],"9.17 upbm affinity estimate (log intensity, higher = more binding, comparable within an allelic series)"
same,binding signal,[11],"7.92 upbm affinity estimate (log intensity, higher = more binding, comparable within an allelic series)"
same,binding signal,[12],"9.38 upbm affinity estimate (log intensity, higher = more binding, comparable within an allelic series)"
same,binding signal,[13],"9.12 upbm affinity estimate (log intensity, higher = more binding, comparable within an allelic series)"
same,binding signal,[14],"9.56 upbm affinity estimate (log intensity, higher = more binding, comparable within an allelic series)"
same,binding signal,[15],"9.06 upbm affinity estimate (log intensity, higher = more binding, comparable within an allelic series)"
same,binding signal,[16],"9.12 upbm affinity estimate (log intensity, higher = more binding, comparable within an allelic series)"
same,binding signal,[17],"9.09 upbm affinity estimate (log intensity, higher = more binding, comparable within an allelic series)"
same,binding signal,[18],"9.61 upbm affinity estimate (log intensity, higher = more binding, comparable within an allelic series)"
ACATTAAT,binding signal,[1],"13 upbm affinity estimate (log intensity, higher = more binding, comparable within an allelic series)"
same,binding signal,[19],"10.1 upbm affinity estimate (log intensity, higher = more binding, comparable within an allelic series)"
same,binding signal,[20],"10.6 upbm affinity estimate (log intensity, higher = more binding, comparable within an allelic series)"
same,binding signal,[21],"12.7 upbm affinity estimate (log intensity, higher = more binding, comparable within an allelic series)"
same,binding signal,[22],"11.6 upbm affinity estimate (log intensity, higher = more binding, comparable within an allelic series)"
same,binding signal,[23],"12.2 upbm affinity estimate (log intensity, higher = more binding, comparable within an allelic series)"
same,binding signal,[24],"10.1 upbm affinity estimate (log intensity, higher = more binding, comparable within an allelic series)"
same,binding signal,[25],"12.3 upbm affinity estimate (log intensity, higher = more binding, comparable within an allelic series)"
same,binding signal,[26],"12 upbm affinity estimate (log intensity, higher = more binding, comparable within an allelic series)"
same,binding signal,[27],"11.9 upbm affinity estimate (log intensity, higher = more binding, comparable within an allelic series)"
same,binding signal,[11],"13.6 upbm affinity estimate (log intensity, higher = more binding, comparable within an allelic series)"
same,binding signal,[28],"12.7 upbm affinity estimate (log intensity, higher = more binding, comparable within an allelic series)"
same,binding signal,[29],"12.7 upbm affinity estimate (log intensity, higher = more binding, comparable within an allelic series)"
same,binding signal,[30],"13.2 upbm affinity estimate (log intensity, higher = more binding, comparable within an allelic series)"
same,binding signal,[31],"10.5 upbm affinity estimate (log intensity, higher = more binding, comparable within an allelic series)"
same,binding signal,[32],"13.6 upbm affinity estimate (log intensity, higher = more binding, comparable within an allelic series)"
same,binding signal,[33],"12 upbm affinity estimate (log intensity, higher = more binding, comparable within an allelic series)"
same,binding signal,[34],"11.7 upbm affinity estimate (log intensity, higher = more binding, comparable within an allelic series)"
same,binding signal,[35],"11 upbm affinity estimate (log intensity, higher = more binding, comparable within an allelic series)"
same,binding signal,[36],"11 upbm affinity estimate (log intensity, higher = more binding, comparable within an allelic series)"
same,binding signal,[37],"8.92 upbm affinity estimate (log intensity, higher = more binding, comparable within an allelic series)"
same,binding signal,[38],"11.4 upbm affinity estimate (log intensity, higher = more binding, comparable within an allelic series)"
same,binding signal,[39],"12.1 upbm affinity estimate (log intensity, higher = more binding, comparable within an allelic series)"
same,binding signal,[40],"12 upbm affinity estimate (log intensity, higher = more binding, comparable within an allelic series)"
ACTAATGA,binding signal,[1],"13.4 upbm affinity estimate (log intensity, higher = more binding, comparable within an allelic series)"
same,binding signal,[41],"12.1 upbm affinity estimate (log intensity, higher = more binding, comparable within an allelic series)"
same,binding signal,[20],"10.8 upbm affinity estimate (log intensity, higher = more binding, comparable within an allelic series)"
same,binding signal,[42],"12.7 upbm affinity estimate (log intensity, higher = more binding, comparable within an allelic series)"
same,binding signal,[43],"12 upbm affinity estimate (log intensity, higher = more binding, comparable within an allelic series)"
same,binding signal,[25],"13.3 upbm affinity estimate (log intensity, higher = more binding, comparable within an allelic series)"
same,binding signal,[26],"12.2 upbm affinity estimate (log intensity, higher = more binding, comparable within an allelic series)"
same,binding signal,[11],"14 upbm affinity estimate (log intensity, higher = more binding, comparable within an allelic series)"
same,binding signal,[30],"13.6 upbm affinity estimate (log intensity, higher = more binding, comparable within an allelic series)"
same,binding signal,[32],"14.1 upbm affinity estimate (log intensity, higher = more binding, comparable within an allelic series)"
same,binding signal,[44],"13.5 upbm affinity estimate (log intensity, higher = more binding, comparable within an allelic series)"
same,binding signal,[45],"13.3 upbm affinity estimate (log intensity, higher = more binding, comparable within an allelic series)"
same,binding signal,[36],"10.9 upbm affinity estimate (log intensity, higher = more binding, comparable within an allelic series)"
same,binding signal,[38],"12.3 upbm affinity estimate (log intensity, higher = more binding, comparable within an allelic series)"
same,binding signal,[39],"12.9 upbm affinity estimate (log intensity, higher = more binding, comparable within an allelic series)"
same,binding signal,[46],"13.3 upbm affinity estimate (log intensity, higher = more binding, comparable within an allelic series)"
